High-throughput results from PubChem.
A1 inh = inhibitors of the anti-apoptotic protein A1, read as caspase activation; MEF A1-2A-BIM cells, Caspase-Glo 3/7 luminescence, 3 h; percent of clofoctol response, vehicle zero; caspase activation, % (concentration not given with the values); hit rate 0.066% among 330,000;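 active = over half of replicate activation scores above 10%, or exactly half above 10 with the replicate mean above 10; inconclusive = replicate mean below 10 yet half the replicates above 10; inactive = over half of replicates below 10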
Efflux pump mplx = antifungal efflux pump inhibition, Nile Red retention; S. cerevisiae Candida pump triplex; hit rate 0.44% among 330,000; inhibition, % at 10 µM;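 active = plate passing quality check with inhibition over a set limit, or well fluorescence over plate mean plus 4 SD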;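 note: Nile Red retained in pooled yeast measured as flow cytometry median fluorescence; higher means more Nile Red kept so more efflux inhibition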
HSV replic up = increases HSV replication in cells. HSV replication augmentation in cells, fold increase. maximum fold increase. hit rate 0.005% among 220,000. AID 1956; in the data active = maximum fold increase above about 1.5; inconclusive = no clear call, values can overlap the other calls; tested in PC3 cells
TAG inh = triacylglycerol accumulation inhibition | H9c2 cells, Nile Red lipid (TAG) fluorescence; cells loaded with 200 µM oleic acid | inhibition, % at 12.5 µM | hit rate 0.66% among 230,000;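 active = pattern-corrected inhibition of lipid staining of at least 50% with the nuclear-stain viability signal not falling by more than 50%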
NPR1 activator = GC-A (human) enzyme activation | HEK293 GC-A cells, cGMP TR-FRET, EC30 ANP; 0% at EC30 ANP, 100% saturating ANP | hit rate 0.14% among 370,000 | P16066 | AID 1671463 | activation, % at 10 µM; in the data active = activation above about 40%
NPR2 activator = GC-B (human) receptor activation; hit rate 0.11% among 370,000; activation, % at 10 µM; HEK293-GC-B cells, CNP EC30, cGMP TR-FRET; 0% at EC30 CNP, 100% saturating CNP; P20594;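 active = activation at 10 µM reaching about 35% in either raw or pattern-adjusted values, limit read from the data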
Target sequence (P20594 whole entry, looked up): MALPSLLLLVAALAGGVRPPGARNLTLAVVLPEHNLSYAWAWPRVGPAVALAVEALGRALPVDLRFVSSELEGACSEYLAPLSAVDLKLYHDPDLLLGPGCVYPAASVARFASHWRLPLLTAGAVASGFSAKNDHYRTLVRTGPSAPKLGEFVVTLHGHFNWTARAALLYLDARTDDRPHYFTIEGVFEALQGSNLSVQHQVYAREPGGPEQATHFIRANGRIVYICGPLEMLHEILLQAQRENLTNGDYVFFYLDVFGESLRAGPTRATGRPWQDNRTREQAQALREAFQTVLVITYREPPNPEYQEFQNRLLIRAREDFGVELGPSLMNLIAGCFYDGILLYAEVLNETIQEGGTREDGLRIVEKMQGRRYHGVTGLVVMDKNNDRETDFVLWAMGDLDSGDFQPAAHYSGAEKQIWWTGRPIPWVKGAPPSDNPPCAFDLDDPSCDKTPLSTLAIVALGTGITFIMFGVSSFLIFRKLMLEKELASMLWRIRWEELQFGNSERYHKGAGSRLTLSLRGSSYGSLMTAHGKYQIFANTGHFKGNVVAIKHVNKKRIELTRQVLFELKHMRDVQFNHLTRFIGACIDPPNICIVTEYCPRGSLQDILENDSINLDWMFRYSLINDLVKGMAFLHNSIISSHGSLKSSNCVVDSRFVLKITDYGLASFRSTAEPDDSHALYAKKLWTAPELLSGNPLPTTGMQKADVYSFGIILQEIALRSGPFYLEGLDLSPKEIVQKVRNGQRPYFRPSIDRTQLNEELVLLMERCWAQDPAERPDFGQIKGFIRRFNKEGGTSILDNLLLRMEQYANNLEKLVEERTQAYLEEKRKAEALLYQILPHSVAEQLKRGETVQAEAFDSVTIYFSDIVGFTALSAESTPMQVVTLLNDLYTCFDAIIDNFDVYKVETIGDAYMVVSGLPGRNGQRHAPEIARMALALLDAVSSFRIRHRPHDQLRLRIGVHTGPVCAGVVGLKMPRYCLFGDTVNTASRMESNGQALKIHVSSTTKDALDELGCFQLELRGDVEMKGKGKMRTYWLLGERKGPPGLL
Hits are given with their value; 0 = inactive; ? = inconclusive; - = no result given. Most compounds without a hit are left out; they make up all but 1% or so of the library.

SMILES	A1 inh	Efflux pump mplx	HSV replic up	TAG inh	NPR1 activator	NPR2 activator
COc1cc(/C=C2\SC(=S)N(c3cccnc3)C2=O)ccc1O	0	0	2.8	0	0	0
CC(=O)N1CCc2cc(Br)c(S(=O)(=O)NCc3ccc(Cl)cc3)cc21	-	-	-	-	0	0
CC(=O)n1cc(N(C(=O)CCl)c2ccc(C)cc2)c2ccccc21	0	0	0	65	0	0
CCCOc1ccc(C(=O)NNC(=S)NC(=O)CC)cc1	0	0	0	-	0	64
CC(C)C(=O)Nc1cccc(C(=O)OCC(=O)c2ccc(Cl)cc2Cl)c1	0	0	0	0	59	0
N=c1c(C(=O)NCCc2ccccc2)cc2c(=O)n3ccccc3nc2n1Cc1ccco1	0	0	-	-	0	0
CCOC(=O)c1sc2nc(C)nc(NCCc3ccccn3)c2c1C	0	0	0	0	0	0
CCCCC(CC)C(=O)Nc1cc(C(=O)NCc2ccc(C)cc2)ccc1N1CCC2(CC1)CC(c1cccc(Br)c1)=NO2 (centres undefined)	0	0	-	0	0	0
CCC(NC(=O)CN1CCN(c2cccc(OC)c2)CC1)c1ccccc1 (centres undefined)	-	-	-	-	0	0
CC(=O)NC(c1ccc(C)cc1)c1cc(Cl)c2cccnc2c1O (centres undefined)	0	0	-	50	0	0
O=C1/C(=C\c2c(NCCOCCO)nc3ccccn3c2=O)SC(=S)N1Cc1ccco1	9.1	0	-	-	0	0
Cc1csc(CNc2ncnc3ccc(-c4ccoc4)cc23)c1	0	0	-	0	0	37
COc1ccc(/C=C/C(=O)c2cc(F)ccc2OC(=O)c2ccccc2OC)cc1OC	-	-	0	56	0	0
CCc1nnc2c(NCCc3ccc(OC)c(OC)c3)nc3ccccc3n12	-	-	-	-	40	53
O=[N+]([O-])c1cc2no[n+]([O-])c2cc1N1CCCCC1	-	-	-	0	42	0
COC(=O)[C@]12C[C@H](CC(=O)N3CCSCC3)C(=O)N(CCc3ccc(OC)c(OC)c3)C1=C[C@H](COCc1ccccc1)O[C@@H]2C	-	-	-	-	0	0
CC(C)n1nnnc1C1(C)CN(S(C)(=O)=O)CC(=O)N1Cc1cccc(C(F)(F)F)c1 (centres undefined)	-	-	-	-	0	0
O=C(OC1CC2CCC(C1)[N+]21CCCC1)C(O)(c1ccccc1)c1ccccc1 (centres undefined)	-	-	-	-	0	0
O=C1c2ccccc2C(Nc2ccccc2)N1Cc1ccc2c(c1)OCO2 (centres undefined)	0	0	0	0	62	0
CCOC(=O)[C@@]12CCCC3=C1N(CCC3)C(=O)[C@H]2CC(=O)N1CCOCC1	-	-	-	-	0	0
CCc1ccc(C(=O)Cn2ncc(Cl)c(Cl)c2=O)cc1	0	0	0	0	60	0
COc1ccc2cc3cc(C(=O)NCc4ccc5c(c4)OCO5)oc3nc2c1	0	0	-	0	0	0
CCCCCCCCN1C(=O)[C@@H](CC(=O)NCc2cccc3ccccc23)C[C@@]2(C(=O)OC)C1=C[C@H](C(C)C)O[C@@H]2C1CC1	-	-	-	-	0	0
CCOC(=O)c1sc(NC(=O)c2cccs2)cc1C	0	0	0	-	0	0
O=C(NCc1ccccc1Cl)C1CCCN(c2ncccn2)C1 (centres undefined)	-	-	-	-	0	0
SMILES	A1 inh	Efflux pump mplx	HSV replic up	TAG inh	NPR1 activator	NPR2 activator
COc1cc(/C=C/c2cccc[n+]2C)ccc1OCC(=O)Nc1ccccc1C	0	0	-	-	0	0
COc1ccc(S[C@]2(C(=O)N3CCN(C(C)=O)CC3)CC(=O)N(C(=O)c3ccccc3)[C@@H]2c2ccc(OC)cc2)cc1	-	-	-	-	0	0
O=C(Cn1[nH]c(=O)c2ccccc2c1=O)OCC(=O)N1CCc2ccccc2C1	8.3	0	0	0	0	0
O=C(OC1CCOC1=O)C1CCN(S(=O)(=O)c2ccc(Cl)c(C(F)(F)F)c2)CC1 (centres undefined)	0	0	-	0	0	51
COc1ccc(/C=C/C(=O)c2cc(F)ccc2OC(=O)c2ccccc2)cc1OC	0	0	?	80	0	0
N=C1C(c2nc3ccccc3s2)=C(O)CN1C1CCCCC1	0	0	0	-	54	0
CCOc1cc(C=NN2CCN(Cc3ccc(C)cc3)CC2)ccc1O	-	-	-	-	0	0
CC1=C/C(=N\OS(=O)(=O)c2ccccc2)C(C)=CC1=O	17	0	0	0	-	-
CC(C)(C)c1cc(CCC(=O)N2CCNCC2)c(C(C)(C)C)cc1O	0	0	0	55	0	0
CC(=O)NC12CC3CC(C1)CC(C(=O)Nc1nc4ccc(F)cc4s1)(C3)C2	0	0	-	0	43	0
Cc1cccn2c(=O)c3cc(S(=O)(=O)c4ccccc4)c(=N)n(Cc4ccco4)c3nc12	0	0	0	0	0	0
C=CCN1C(=O)[C@@H](CC(=O)NCc2ccc(OC)c(OC)c2)[C@]2(C(=O)OC)CCCCC=C12	-	-	-	-	0	0
Nc1c(C(=O)OCC2CCCO2)c2nc3ccccc3nc2n1-c1ccc2c(c1)OCCO2 (centres undefined)	0	0	0	-	0	0
CC(=O)NC(c1cc(Cl)c2cccnc2c1O)C1CC1 (centres undefined)	0	0	-	50	0	0
CCN1CCCCC(NC(=O)Cc2ccccc2)C1=O (centres undefined)	-	-	-	-	0	0
NC1=NC[C@H](Cc2ccccc2)N1CC1CCCCC1	0	0	0	0	0	0
N#Cc1ccc(-c2cccs2)nc1SCc1cccnc1	0	0	0	53	0	0
COc1ccc2c(-c3cc4ccc(OCc5ccc(F)cc5)cc4oc3=O)cc(=O)oc2c1	9.6	0	0	-	0	0
O=C(Nc1ccc(Cl)cc1)OC1CCC12CCC(c1ccccc1)CC2 (centres undefined)	-	-	-	-	0	0
COC(=O)C[C@@H]1CC[C@H]2[C@@H](COc3ccc(NC(=O)Nc4cccc(F)c4)cc3C(=O)N2C)O1	-	-	-	-	0	0
Cc1ccc(N(CCC(=O)Nc2nnc(C3CC3)s2)S(=O)(=O)c2ccccc2)cc1	0	10	0	-	0	0
CC1CCN(c2ccc(/C=C(\C#N)c3nn(-c4ccccc4)c(N)c3C#N)cc2[N+](=O)[O-])CC1	0	0	0	-	0	0
O=c1c(Cl)c(Cl)cnn1Cc1nnc(-c2ccc(Cl)cc2)o1	-	-	0	61	49	0
Cc1cc(-c2n[nH]c(=S)n2N=Cc2cccc(OCc3ccccc3)c2)n[nH]1	-	-	-	-	0	0
CC(=O)c1cc(-c2ccc(S(C)(=O)=O)cc2)c(=O)n2c1CCC2	-	-	-	-	0	0
SMILES	A1 inh	Efflux pump mplx	HSV replic up	TAG inh	NPR1 activator	NPR2 activator
O=c1c(Cl)c(Cl)cnn1-c1ccccc1	-	-	0	72	0	0
O=c1c2c3nc4ccccc4nc3n(-c3ccc4c(c3)OCCO4)c2ncn1C1CCCC1	0	0	-	64	0	0
CSC(SC)=C(C#N)C(=O)c1ccccc1	6.7	0	0	0	0	0
C=CC[C@@H]1NN2C(=O)[C@@H](C)[C@@H]3c4ccccc4C=NN3[C@@H]2c2ccccc21	-	-	-	-	0	0
Oc1ccc(Nc2nc(N3CCCC3)c3ccccc3n2)cc1	0	0	0	52	0	0
CCC(CC)c1nnc(NC(=O)C23CC4CC(CC(NC(C)=O)(C4)C2)C3)s1	0	0	-	0	0	0
CC(=O)Nc1cc(C(=O)OCC(=O)c2ccc(Cl)cc2Cl)ccc1C	0	0	0	0	61	0
CC(C)CC(=O)Nc1nnc(CCc2ccccc2)s1	0	0	-	0	0	0
CC(=O)Nc1ccc(Sc2ccc([N+](=O)[O-])o2)cc1	-	-	-	63	0	0
O=S1(=O)c2ccc(N3CC[C@H](O)C3)cc2OCCCN1C1CC1	-	-	-	-	0	0
CSCCCNC(=O)C1CCN(S(=O)(=O)c2ccc3[nH]c(=O)oc3c2)CC1	-	-	-	-	0	0
